Inconclusive results are not listed. Where a call stands in place of a potency, no number is given. Calls of active or inactive are those of the source. Calls follow the shape of the dose curve; as a rule, active = well fitted inhibition curve with a large enough effect; inconclusive = small, poorly fitted or top-dose-only effect, or effect the other way; inactive = flat fitted curve, though single readings scatter.
Molecular target: Ubiquitin carboxyl-terminal hydrolase 2 (Homo sapiens) (UniProt O75604)
Sequence (O75604 whole entry, looked up): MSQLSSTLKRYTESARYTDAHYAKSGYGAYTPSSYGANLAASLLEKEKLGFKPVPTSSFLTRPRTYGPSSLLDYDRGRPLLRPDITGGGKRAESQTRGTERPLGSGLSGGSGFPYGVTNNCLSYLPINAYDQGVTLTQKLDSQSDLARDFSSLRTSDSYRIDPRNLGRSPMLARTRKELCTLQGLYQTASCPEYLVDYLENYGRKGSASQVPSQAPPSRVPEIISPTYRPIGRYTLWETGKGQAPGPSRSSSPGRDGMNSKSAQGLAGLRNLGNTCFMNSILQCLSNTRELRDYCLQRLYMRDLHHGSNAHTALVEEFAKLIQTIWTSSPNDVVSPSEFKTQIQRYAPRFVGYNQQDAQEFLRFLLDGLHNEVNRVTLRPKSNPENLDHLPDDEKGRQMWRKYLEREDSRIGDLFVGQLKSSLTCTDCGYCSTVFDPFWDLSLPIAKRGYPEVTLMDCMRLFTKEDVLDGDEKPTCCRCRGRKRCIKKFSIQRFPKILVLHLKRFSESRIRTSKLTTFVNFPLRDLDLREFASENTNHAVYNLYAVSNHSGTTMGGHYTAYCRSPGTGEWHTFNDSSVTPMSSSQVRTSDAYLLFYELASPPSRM
Assay: Ub-rhodamine 110 based assay for inhibitors Ubiquitin-specific Protease USP2a; also: nearly all actives have a fitted effect of over 50% in size
Outline: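 Kinetic fluorescence (485/531 nm) read each minute over 7 min after adding Ub-Rhod110 (150 nM final) to USP2a (5 nM final). The enzyme had 30 min RT exposure to compounds beforehand in Tris pH 8.0 buffer with CaCl2, CHAPS and beta-ME.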
Potency is read from the fitted curve at half-maximal effect.

Structure (SMILES) | Potency
C#CCOCCOCCOCCNc1nc(N2CCN(C(=O)CCCCCCCCCCNC(=O)Cn3cc(CCCCCN)nn3)CC2)nc(N2CCN(C(=O)CCCCCCCCCCNC(=O)Cn3cc(CCCCCN)nn3)CC2)n1 | inactive
CC(C)Cn1c(SCC(N)=O)nnc1-c1cccc(S(=O)(=O)N2CCOCC2)c1 | inactive
O=C(Nc1ccc(Oc2ccc(Cl)cc2)cc1)c1ncn[nH]1 | inactive
COc1ccc(NC(=O)CSc2nc3sc(C)cc3c(=O)n2C)c(OC)c1 | inactive
COc1ccc(NC(=O)CSc2nnc(-c3ccccc3Cl)n2Cc2ccco2)c(OC)c1 | inactive
O=C(CSc1nnc(SCc2ccccc2)s1)N/N=C/c1c[nH]c2ccccc12 | 10 µM (active)
Cc1cccn2c(=O)c3cc(C(=O)NCCN4CCOCC4)c(=N)n(CCN4CCOCC4)c3nc12 | inactive
CCCCNc1nc2ccccc2nc1NS(=O)(=O)c1cccs1 | inactive
CCCc1cc(=O)oc2cc(C)c(CN3CCCC3)c(O)c12 | 10 µM (active)
COC(=O)c1ccc(NC(=O)CSC2=Nc3ccccc3C3CC=NN23)cc1 (stereo not given) | inactive
Cc1ccc(C2=NC(=O)/C(=C/c3cc(O)c(O)c(Br)c3)S2)cc1 | 1.58 µM (active)
Cc1cc(SCC(=O)Nc2ccccc2)nc(C)n1 | inactive
COc1cccc(N2C(=O)C3CCCN3C2c2ccc(N(C)C)cc2)c1 (stereo not given) | inactive
O=C(Nc1ccc2c(c1)OCO2)NC1(C(F)(F)F)Oc2ccccc2O1 | inactive
COc1cc(-c2nc(-c3ccc4c(c3)-c3ccccc3S4(=O)=O)c(-c3ccccc3)[nH]2)cc(OC)c1O | inactive

Reference: PubChem BioAssay AID493170 (National Center for Advancing Translational Sciences (NCATS), 2011)
